Only some compounds are listed: those with a hit (about 3.8% of all), similar ones and a draw of the others.
Shn3 3UTR inh – reduction of Shn3 3'UTR firefly luciferase signal, primary screen, Schnurri-3 inhibitor project, cell-based, Clone20 osteoblasts, set 2; Clone20 osteoblast Shn3 3'UTR firefly luciferase, 24 h; inhibition, % at 12.5 µM; hit rate 0.52% among 360,000;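 active = mean inhibition of at least 75% with every replicate also reaching 75%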;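 note: 0% = median of neutral control wells and 100% = pilot-screen positive control compound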
Gli-Sufu block – Gli-Sufu pathway antagonists, primary screen, luciferase luminescence, Sufu-KO-LIGHT cells, uHTS. hit rate 0.74% among 340,000. inhibition, % at 5 µM. Sufu-KO-LIGHT fibroblasts, Gli luciferase reporter luminescence;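 active = inhibition above about 55%, limit read from the data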;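 note: 0% = DMSO-treated cells and 100% = wells with medium but no cells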
Jurkat NFkB inh – inhibitors of induced NF-kB luciferase reporter, primary screen, TCR NF-kB activation inhibitor project, cell-based, luminescence, uHTS; inhibition, % at 4 µM; hit rate 0.53% among 330,000; Jurkat, PMA/ionomycin-induced NF-kB luciferase reporter; in the data active = inhibition above about 50%
Mdm2-MdmX inh – inhibitors of human Mdm2-MdmX association, primary screen, cell-based, luminescence, split luciferase, SaOS-2, uHTS | Protein Mdm4 (Homo sapiens) + E3 ubiquitin-protein ligase Mdm2 (Homo sapiens), … | SaOS-2 split-luciferase Mdm2/MdmX complementation | inhibition, % at 8 µM | hit rate 3% among 330,000 | AID 485346, 2010;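 active = inhibition of at least 50% at 8 µM in the primary screen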
Target sequence (O15151 whole entry, looked up): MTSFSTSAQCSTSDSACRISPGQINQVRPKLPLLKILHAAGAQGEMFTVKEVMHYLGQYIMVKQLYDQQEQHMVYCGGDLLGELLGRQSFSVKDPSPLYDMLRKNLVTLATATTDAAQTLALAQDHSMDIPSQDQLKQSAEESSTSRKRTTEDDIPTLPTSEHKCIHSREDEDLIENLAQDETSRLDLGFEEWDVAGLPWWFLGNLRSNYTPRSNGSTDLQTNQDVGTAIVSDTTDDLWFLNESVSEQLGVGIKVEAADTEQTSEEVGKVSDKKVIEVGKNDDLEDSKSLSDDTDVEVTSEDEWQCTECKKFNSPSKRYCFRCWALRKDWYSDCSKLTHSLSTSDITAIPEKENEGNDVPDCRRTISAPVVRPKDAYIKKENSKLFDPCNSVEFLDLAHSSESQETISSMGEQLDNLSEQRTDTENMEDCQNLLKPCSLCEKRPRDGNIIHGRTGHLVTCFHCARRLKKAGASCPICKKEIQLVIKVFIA
Target sequence (Q00987 whole entry, looked up): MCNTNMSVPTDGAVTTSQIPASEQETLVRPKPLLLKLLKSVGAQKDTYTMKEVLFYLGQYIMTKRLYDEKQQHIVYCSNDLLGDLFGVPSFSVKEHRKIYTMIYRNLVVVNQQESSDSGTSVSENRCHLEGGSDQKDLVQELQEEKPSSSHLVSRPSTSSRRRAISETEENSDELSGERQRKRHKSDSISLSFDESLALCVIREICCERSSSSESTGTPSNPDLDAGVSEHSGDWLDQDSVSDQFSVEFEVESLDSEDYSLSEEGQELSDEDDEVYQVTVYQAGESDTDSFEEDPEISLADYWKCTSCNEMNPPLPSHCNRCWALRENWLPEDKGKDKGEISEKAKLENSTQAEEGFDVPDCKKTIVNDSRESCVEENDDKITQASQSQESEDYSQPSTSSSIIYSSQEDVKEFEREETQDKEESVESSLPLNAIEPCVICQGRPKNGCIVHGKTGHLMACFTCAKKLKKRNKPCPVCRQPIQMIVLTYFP
697 NFkB inh – inhibitors of PMA/ionomycin-induced NF-kB reporter, 697 cells, primary screen, B-cell NF-kB inhibitor project, cell-based, luminescence, uHTS | 697 B-cell NF-kB luciferase reporter, 16 h | inhibition, % at 4 µM | hit rate 0.33% among 330,000 | AID 435022, 2010; in the data active = inhibition above about 35%
Mdm2-MdmX conf – Mdm2-MdmX complex disruptors, retested hits, confirmation, luminescence, single concentration | shares compounds with Mdm2-MdmX inh | Mdm2-MdmX binding, luminescent assay | inhibition, % at 8 µM | hit rate 55% among 10,000 | AID 489028, 2010; in the data active = inhibition above about 40%
Full FLuc ctr – full-length luciferase signal inhibition, confirmation, counter-screen for Mdm2/MdmX interaction inhibitor project, cell-based, single concentration, SaOS-2 | hit rate 77% among 6,200 | shares compounds with Mdm2-MdmX inh | AID 504607, 2011 | inhibition, % at 8 µM | SaOS-2 full-length luciferase counterscreen, luminescence;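 active = mean inhibition at 8 µM reaching about 37%, which flags the compound as non-specific, limit read from the data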;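 note: p53-null SaOS-2 cells with luciferase driven by a doxycycline-inducible promoter; compound on cells about two nights before reading with doxycycline added after day one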
The depositor's hits bear a star; / = not tested or not shown.

SMILES | Shn3 3UTR inh | Gli-Sufu block | Jurkat NFkB inh | Mdm2-MdmX inh | 697 NFkB inh | Mdm2-MdmX conf | Full FLuc ctr
CCCCCNC(=O)c1cccc(S(=O)(=O)N2CC3(C)CC2CC(C)(C)C3)c1 (centres undefined) | 37.8 | 4.6 | -11.4 | 26.0 | 7.3 | / | /
Cc1ccc(NC(=O)C2CCN(S(=O)(=O)c3cc([N+](=O)[O-])ccc3Cl)CC2)nc1 | 80.6 | -1.6 | 14.6 | 70.7* | 2.4 | 55.7* | 42.4*
O=C1Nc2ccccc2C1(O)Cc1ccccn1 (centres undefined) | 2.3 | 0.7 | 8.0 | 1.1 | 17.1 | / | /
O=C(NC(=S)NNC(=O)c1cnccn1)c1ccc(Cl)cc1 | 40.9 | -9.2 | -12.8 | 69.2* | 16.8 | 39.5 | 47.7*
COCCNC(=O)C1CCCN(Cc2ccc(-c3ccccc3)cc2)CC1 (centres undefined) | -5.8 | / | / | / | / | / | /
CCC(=O)NC1=C(Cl)C(=O)C(NC(=O)CC)=C(Cl)C1=O | 16.8 | 0.7 | 9.2 | 57.9* | -15.0 | 43.5* | 6.8
N#CCC(=O)Nc1ccc(C(=O)OCC(=O)N2CCN(C(=O)c3ccco3)CC2)cc1 | 7.9 | -4.0 | -8.3 | -19.8 | -17.2 | / | /
CC1CCN(c2nc(CN3CCCCC3)nc3scc(-c4ccccc4)c23)CC1 | 1.6 | 14.0 | -1.4 | 56.8* | -31.9 | 20.1 | /
COc1ccc(C(=O)O/N=C(\N)c2ccc(OC)c(OC)c2)c(OC)c1 | -36.7 | 30.3 | -34.9 | 74.5* | -27.2 | 33.6 | /
C[C@]12C(=O)N(c3ccc(C(F)(F)F)cc3)C(=O)N1[C@@H]1c3ccccc3OC[C@@H]1[C@H]2c1ccccc1 | 27.6 | -5.0 | 13.7 | 50.0* | 10.4 | 49.8* | 73.5*
Cc1ccc(N2CCN(S(=O)(=O)c3ccc4oc(=O)ccc4c3)CC2)cc1Cl | 6.2 | 7.6 | 31.8 | 27.2 | 8.4 | / | /
Cc1ccc2c(c1)C(=O)C(=O)N2CCOc1ccccc1 | -7.2 | 45.0 | -0.4 | 65.2* | -26.6 | 46.2* | 95.1*
O=C(CC(c1ccccc1)c1ccccc1)Nc1ccc(Cl)cn1 | -4.3 | 13.3 | 30.5 | 58.8* | -18.6 | 53.2* | 61.1*
CC(=O)Nc1ccc(NC(=O)c2cc(=O)c3cc(C)cc(C)c3o2)cc1 | 14.3 | -4.0 | 13.7 | 67.2* | 13.4 | 54.2* | 89.8*
O=C(c1cc(-c2cccnc2)nc2ccc(Br)cc12)N1CCN(c2ncccn2)CC1 | -0.5 | 2.3 | -1.3 | 51.7* | 0.7 | 50.8* | 100.9*
COc1ccc(CN2CCN(C(=O)c3cc(-c4cccnc4)nc4ccc(Cl)cc34)CC2)c(OC)c1OC | 21.0 | 18.0 | 5.5 | 50.6* | 14.0 | 48.7* | 73.2*
Cc1cc(S(=O)(=O)N2CCCCC2CCNC(=O)C(=O)NC2CC2)ccc1F (centres undefined) | 23.0 | 0.3 | 9.5 | -3.4 | 13.2 | / | /
Cc1cccc(CNC(=O)c2ccc(NC(=O)C3=CSCCO3)cc2)c1 | -29.3 | 15.1 | -1.5 | -22.0 | -11.7 | / | /
CCC(/C=C1\Sc2ccc(OC)cc2N1CCO)=C\c1sc2ccc(OC)cc2[n+]1CCO | 15.0 | 49.0 | -0.7 | 72.4* | 1.5 | 21.8 | /
CCN(CC)c1nc(Nc2ccccc2)nc(Oc2ccc(=O)n(C)n2)n1 | 2.0 | 22.0 | -4.8 | 63.5* | 3.5 | 27.6 | /
Cc1noc(C)c1CN1C(=O)c2ccccc2C1=O | 4.8 | 0.5 | 16.7 | 0.6 | 10.8 | / | /
CCN1C(=O)C(O)(C2COC(C)(C)CC2=O)c2cc(Br)ccc21 (centres undefined) | 9.4 | / | -5.4 | 54.9* | -6.8 | 52.0* | 67.9*
O=C(c1ccc(Cl)cc1)C(CN1CCCCC1)c1ccccc1 (centres undefined) | 40.7 | 22.1 | 34.4 | 94.2* | -72.8 | 55.0* | 42.4*
COc1cccc(NC(=O)CN(C)C(=O)c2cc(-c3ccccc3)nc3ccc(C)cc23)c1 | -3.0 | 4.8 | / | / | / | / | /
Cc1ccc2nc(-c3ccncc3)cc(-c3ccccc3)c2c1 | -11.7 | -3.0 | 15.2 | 11.0 | 8.9 | / | /
SMILES | Shn3 3UTR inh | Gli-Sufu block | Jurkat NFkB inh | Mdm2-MdmX inh | 697 NFkB inh | Mdm2-MdmX conf | Full FLuc ctr
Cc1ccc2oc(Nc3nc(-c4ccccc4)cc(=O)[nH]3)nc2c1 | / | -2.6 | 27.1 | 96.7* | -36.1 | 20.9 | /
Cc1ccnc(NC(=O)CN(C)S(=O)(=O)c2cccc3nsnc23)c1 | 9.4 | 7.5 | -11.4 | -10.3 | -4.1 | / | /
O=C(Nc1ccccc1SC(=O)c1ccccc1)c1ccccc1 | -72.9 | / | / | / | / | / | /
CC1CCCC(NCC(O)COC(c2ccc(F)cc2)c2ccc(F)cc2)C1C (centres undefined) | 27.5 | 25.6 | -3.9 | 97.8* | -5.7 | 77.5* | 48.8*
COc1ccc(CCN2CC(C(=O)N(C)Cc3cccnc3)CC2=O)cc1OC (centres undefined) | 1.0 | -4.9 | 7.1 | 4.0 | 8.4 | / | /
CC(C)C(=O)NC(c1ccco1)c1ccc2cccnc2c1O (centres undefined) | 81.3 | -2.8 | 32.9 | 82.0* | -6.7 | 63.9* | 24.0
COc1cc(OC)c2c(-c3ccccc3)cc(=O)oc2c1C(CCN1CCCC(C)C1)c1ccc2c(c1)OCO2 (centres undefined) | -13.4 | -20.7 | -1.3 | 73.8* | 3.2 | 36.8 | 77.2*
CC(=O)Nc1cccc(-c2cn3ccc(C)cc3n2)c1 | -83.9 | -73.3 | -92.5 | -60.2 | -133.7 | / | /
CN1CCN(CCCNC(=O)c2ccc(/C=C3\Sc4ccccc4N(Cc4ccccc4F)C3=O)cc2)CC1 | -2.1 | 10.6 | / | / | / | / | /
Cc1ccc(N=Cc2sc(O)c3ccccc23)c(C)c1 | -94.8 | -82.0 | -40.1 | -58.8 | -30.6 | / | /
CC(=O)NC(c1ccco1)c1cc(F)c2cccnc2c1O (centres undefined) | -13.7 | 14.0 | 7.9 | 56.7* | -6.7 | 49.2* | 44.2*
Cc1ccc(C)c(C(=O)COC(=O)Cn2c(C)csc2=O)c1 | -10.3 | 0.2 | -5.8 | 12.2 | -6.0 | / | /
O=c1[nH]c(C(F)(F)F)nc2ccc3ccccc3c12 | -23.9 | -0.6 | -12.3 | -19.4 | 2.5 | / | /
O=C(COC(=O)C12CC3CC(CC(Cl)(C3)C1)C2)Nc1ccccc1 | 6.2 | 0.7 | -8.6 | 19.4 | 10.9 | / | /
O=C1NC(=O)C2(CCCC2c2ccccc2)N1 (centres undefined) | -0.4 | 12.0 | / | / | / | / | /

Screening results (PubChem BioAssay)
